# Tgondii IFNg = T. gondii growth inhibition with IFN-gamma, primary screen, cell-based | 69,000 tested, 3.8% active | activity change, negative = inhibition, % (concentration not given with the values) | Toxoplasma gondii growth in IFN-gamma-treated host cells; stronger effect = lower value | AID 1259416, 2018; in the data active = activity change below about -70%, passing the limit was not always enough;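 also: host cells are HeLa cells infected with Toxoplasma gondii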
# A number is an active result; n = inactive; ! = not active in a repeat. The sample as a whole holds a higher share of hits than the screen did.
SMILES,Tgondii IFNg
C[C@@H]1CCCCO[C@H](CN(C)S(=O)(=O)c2ccc(Cl)cc2)[C@@H](C)CN([C@H](C)CO)C(=O)c2cc(NC(=O)Nc3ccc(C(F)(F)F)cc3)ccc2O1,n
O=C(c1ccco1)N1CCC2(CC1)COC(COc1cccnc1)C2 (stereo unspecified),n
C[C@H]1CN([C@@H](C)CO)C(=O)c2ccccc2-c2ccccc2CO[C@@H]1CN(C)S(=O)(=O)c1ccc([N+](=O)[O-])cc1,n
Cc1ccc(CN2CCN(Cc3ccccc3Cn3cccn3)CC2=O)cc1,n
CN(Cc1cc2n(n1)CCCNC2)Cc1nccn1Cc1ccccc1,n
Cc1ccc(C(=O)N2CCN(S(=O)(=O)c3cc4c5c(c3)CCN5C(=O)CC4)CC2)cc1C,n
NC(=O)Cn1cc(CN2CCC3(CC2)Nc2ccccc2C2=NCCCN23)c2ccccc21,n
Cc1ccc(CN2CCC3(CC2)C(c2ccccc2)CC(=O)N3C)s1 (stereo unspecified),n
Cc1ccc(-n2c(SCc3nc(-c4ccccc4C)oc3C)nc3c(=O)[nH]cnc32)cc1,n
Cc1cc(C(=O)NC(C)C(=O)Nc2ccc(F)cc2C)n[nH]1 (stereo unspecified),n
COc1ccc(CC(=O)N2CCN(S(=O)(=O)c3cc4c5c(c3)CCN5C(=O)CC4)CC2)cc1OC,n
CN(C)C1CCN(C(=O)c2cnc(-c3noc4cc(-c5ccccc5)ccc34)s2)CC1,n
O=C(C[C@@H]1C=C[C@@H](NC(=O)Nc2ccccc2F)[C@H](CO)O1)NCc1ccc(-c2ccccc2)cc1,n
Cc1ccc(C)c(OC(C)C(=O)NCc2csc(N)n2)c1 (stereo unspecified),n
CCc1nc(Cn2ccnc2-c2cccc3nonc23)no1,n
O=C(c1ccc(-n2cnnc2)cc1)N1CCC(c2ccccc2Cl)C1 (stereo unspecified),n
CC(=O)NC1CCN(c2ccc(C(=O)NCCCc3ccccn3)cn2)C1 (stereo unspecified),n
COc1ccccc1C(=O)NCCc1csc(-c2ccc(F)cc2)n1,-93
CCN(CC)c1ccc(C2=NNC(=O)CC2C)cc1[N+](=O)[O-] (stereo unspecified),-98
CN1CC(=O)N(c2cccc(F)c2)CC12CCN(C(=O)c1cccs1)C2 (stereo unspecified),n
C[C@@H]1CCCCO[C@@H](CN(C)Cc2ccncc2)[C@H](C)CN([C@H](C)CO)C(=O)c2cc(NS(=O)(=O)c3ccc(Cl)cc3)ccc2O1,-105
COc1cc(Nc2ccnc3cc(Cl)ccc23)c(C(=O)O)cc1OC,n
O=C(Cn1ncc2c(N3CCN(c4ccccc4)CC3)ncnc21)NC1CCCCCC1,n
O=C(Nc1ccc(Cl)cc1Cl)N1CCCC1c1cccnc1 (stereo unspecified),n
NC(=O)N1CCC2(CC1)CN(c1ncccn1)Cc1ccccc12,n
SMILES,Tgondii IFNg
COc1ccc(-n2c(=O)c(C(=O)Nc3cc(F)ccc3C)c(O)c3cccnc32)cc1,n
COC(=O)c1ccc(C(=O)OC)c(NC(=O)C(C)C)c1,n
COc1cccc(S(=O)(=O)Nc2ccc3c(c2)C(=O)N(C)C[C@@H](OC)[C@H](C)CN(Cc2ccccc2F)[C@H](C)CO3)c1,-97
Oc1c(Cl)c2nc3ccccc3nc2c2ccccc12,-105
CCn1c(-c2cc(NC(=O)c3cnccn3)n[nH]2)cc2ccc(OC)cc21,-103
CCN1C(=O)CCc2cc(NS(=O)(=O)c3ccc(C#N)cc3)ccc21,-102
CC(C)(C)c1ccc2[nH]c3c(c2c1)CCCC3=O,-84
Cc1c(C(=O)N2CCCC3(CCNCC3)CC2)sc2ncn(C)c(=O)c12,n
Cc1ccc(C)c(-c2nc(CSc3nc4c(=O)[nH]cnc4n3-c3ccccc3)c(C)o2)c1,-80
Cc1nn(Cc2nc(-c3ccc(NC(=O)c4cc(F)ccc4F)cc3)oc2C)c(C)c1C,n
CCN1c2cc(C)ccc2-n2cccc2C12CCN(C(=O)NC(C)C)CC2,n
COc1ccc(NC(=O)N2C[C@@H](O)COC[C@H]3O[C@@H](CC(=O)N4CCCCC4)CC[C@@H]32)cc1,n
CCN(CC)c1ncnc2c1cnn2CC(=O)NCc1ccc(C)o1,n
COc1cccc(C(=O)Nc2ccc(-c3nc(-c4ccccc4)co3)cc2)c1,n
O=C(c1ccco1)N1CCC2OCCCC2(COCc2ccncc2)C1 (stereo unspecified),n
COc1ccc(N2CCN(CCCNC(=O)CCC3Nc4c5ccccc5nc(=S)n4C3=O)CC2)cc1 (stereo unspecified),n
CCOC(=O)Cc1ccc(NC(=O)N2CCC3(CC2)c2cccn2-c2ccc(C)cc2N3CC)cc1,n
Cc1ccc(NC(=O)Cn2ncc3c(N4CCCC4)ncnc32)cc1Cl,n
COc1cc(Cl)c(C)cc1NC(=O)Cn1ncc2c(N3CCN(c4ccccn4)CC3)ncnc21,n
CCOc1ccc(N(Cc2nc(-c3ccc(C)cc3)oc2C)S(=O)(=O)c2cccs2)cc1,n
Cc1cc(Cc2cccc(F)c2)cc(C2CCN(C(=O)c3n[nH]c4c3CCCCC4)CC2)n1,-111
Cc1cccc(-c2nc(CSc3nc4c(=O)[nH]cnc4n3-c3ccccc3)c(C)o2)c1,-110
CN1CC(=O)N(c2ccccc2)CC12CCN(C(=O)c1ccc[nH]1)C2 (stereo unspecified),n
COc1cc(CN2CCC(c3nnc(-c4scnc4C)o3)CC2)cc(OC)c1OC,n
Cc1ccc(N2CC[C@H]3[C@@H]2CCN3C(=O)c2ccc(C)o2)nn1,n
SMILES,Tgondii IFNg
O=C(O)[C@H]1C[C@H](C(=O)N2CCCC2)CN(Cc2ccc3c(c2)OCCO3)C1,n
CCOC(=O)c1ccc(NC(=O)NCC(c2cccnc2)c2cn(C)c3ccccc23)cc1 (stereo unspecified),n
COc1cc(CCC(=O)N2CCC3(CC2)Nc2ccc(C)c(C)c2-n2cccc23)cc(OC)c1OC,n
CN(C)c1ncc2c(n1)[C@H]1CN(C(=O)CC(C)(C)C)C[C@@H]1S(=O)(=O)C2,n
COc1ccc(NC(=O)Cn2nnc3ccccc3c2=O)cc1,n
Clc1ccc(Nc2nc(Nc3ccc(Cl)cc3)nc(Oc3ccccc3)n2)cc1,-100
CN(Cc1ccc2ccccc2n1)C(=O)c1ccc(-c2cccc3c2OCC3)nc1,n
COc1cc2nccc(Oc3ccc(NC(=O)NC4CC4)c(Cl)c3)c2cc1C(N)=O,n
Brc1ccc(Nc2c3ccccc3nc3ccccc23)cc1,-92.4
O=C(NCc1nnc2n1CCCC2)c1cccc(C2CCNC2)c1 (stereo unspecified),n
Cc1ccc(CNC(=O)Cn2ncc3c(N4CCN(c5ccccn5)CC4)ncnc32)cc1C,n
C/C(=C\c1csc(C)n1)[C@@H]1C[C@@H]2O[C@]2(C)CCC[C@H](C)[C@H](O)[C@@H](C)C(=O)C(C)(C)[C@@H](O)CC(=O)N1,n
S=c1n(CN2CCOCC2)nnn1-c1ccccc1,n
CCn1c(-c2cc(NC(=O)c3cnccn3)n[nH]2)cc2ccccc21,n
O=C(Cn1ncc2c(N3CCCCCC3)ncnc21)NCc1cccc(Br)c1,n
Cc1ccccc1-n1nc(C)c2c1CC(C)(C)CC2=O,n
O=C(CCN1CCCCO1)NCCc1cnc[nH]1,n
O=C(CC1NC(=O)c2ccccc21)NCc1nc(C2CCCCC2)no1 (stereo unspecified),n
CCCc1cc(C(=O)NC(C)c2ccccc2)n(C)n1 (stereo unspecified),n
COc1ccccc1N1CCN(C(=O)C2CCCCC2)CC1,n
COc1cccc(CN2C[C@H]3CN(C(=O)c4ccco4)CCO[C@@H]3C2)c1,n
O=C1c2ccccc2-c2n[nH]c3cccc1c23,-91!
COc1ccc2c(c1)NC1(CCN(C(=O)c3ccc(OC)cc3OC)CC1)c1cccn1-2,n
CC(C)c1noc(-c2cc(=O)n(CC(=O)Nc3ccc(F)c(Cl)c3)c3ccccc23)n1,n
COc1ccccc1CC(=O)Nc1ccc(-c2nc(Cn3cc(C)cn3)c(C)o2)cc1,-94.7
Nc1ncnc2c1ncn2[C@H]1CC[C@@H](CO)O1,n
CCN(CC)CCCNC(=O)c1ccc(-c2nc(CN3CCN(c4ccccc4)CC3)c(C)o2)cc1,-104
COC(=O)Nc1ccc(S(=O)(=O)N2CCCCC2)cc1,n
Cc1noc(C)c1C(=O)NCc1ccc(-c2csnn2)cc1,n
